Measured values: PubChem BioAssay (EPA / NIEHS)
Inconclusive results are not listed. Calls of active or inactive are those of the source. How the source made its calls: active means hit-call score of the fitted dose curve at least 0.9, where 1 is the maximum; inconclusive means response in the unintended direction; inactive means score below 0.9.

Assay: STM_H9_NormalizedViability: Cytotoxicity Assessment at 120 hours in the Stemina devTOX quickPredict H9 human embryonic stem cell (hESC)-based Assay (AID 2283784)
Protocol: STM_H9_viability utilizes undifferentiated H9 cells to measure cell viability.STM_H9_NormalizedViability is a component calculated in the STM_H9_viability assay. It measures cell viability using background corrected relative fluorescence units (RFU) value from the CellTiterFluor Assay normalized to the value of the 0.1% DMSO neutral control treatment (by 96-well plate)Data from the assay component STM_H9_Viability was analyzed at the assay endpoint STM_H9_Viability_Norm in the positive analysis fitting direction relative to DMSO as the negative control and baseline of activity. Using a type of viability reporter, loss-of-signal activity can be used to understand viability.
H9 hESCs maintained in a pluripotent state were exposed to test compound for 72h with chemical replenishment with media replacement every 24h. Cell-conditioned media from the final 24-h treatment period was collected for analysis of the targeted biomarker, and cell viability of the corresponding cell layer was assessed. The chemical library was tested in blinded fashion. Each test plate included 1uM Methotrexate (MTX; Selleck Chemicals, Houston, Texas) as a positive reference, 5 nM MTX as a negative reference, 0.1% DMSO as the neutral (vehicle) control, and sample-level media blanks.H9 cell-conditioned media from the final 24-h treatment period was collected for analysis of the targeted biomarker and cell viability was measured from the corresponding cell layer. Cell viability was measured using the CellTiter-Fluor assay (Promega, Madison, Wisconsin) based on proteolytic cleavage of a substrate to fluorescent signal proportional to the number of living cells. The cell viability Relative Fluorescence Unit (RFU) was background corrected and normalized to mean RFU of the neutral control (0.1% DMSO). The collected H9-cell-conditioned media samples were processed for targeted biomarker analysis as described (Palmer et al., 2013). Briefly, spent media samples were deproteinized (40% acetonitrile) and processed for UPLC-HRMS. Data acquisition was performed using 4 separate UPLC-HRMS systems, consisting of an Agilent 1290 Infinity LC system (Agilent Technologies) interfaced with an Agilent high-resolution mass spectrometer (models G6520A, G6520B, G6530A, and G6224A). A Waters Acquity UPLC BEH Amide column (2.1mm x 50mm, 1.7lm particle size; Waters, Milford, Massachusetts) maintained at 40C was applied for separation of metabolites using a 6.5min solvent gradient with 0.1% formic acid in water and 0.1% formic acid in acetonitrile (1.0ml/min flow rate). Data were acquired using MassHunter Acquisition software (version B 04.00, Agilent Technologies). The extracted ion chromatogram (EIC) areas for ORN, CYSS, and their respective spike-in C13-standards were determined using the Agilent MassHunter Quantitative Analysis software, version B.05.00 or newer (Agilent Technologies), and data were normalized as described in Palmer et al. (2017).

Row | SMILES | outcome | AC50
1 | Fc1ccccc1[C@@H](F)COC1CCC(Nc2ncnc3[nH]ncc23)CC1 (some centres undefined) | inactive | 
2 | Nc1nc2ncc(CNc3ccc(C(=O)N[C@@H](CCC(=O)O)C(=O)O)cc3)nc2c(=O)[nH]1 | inactive | 
3 | On1ccccc1=S |  | 8.35 µM (active)
4 | CNCc1ccc(NC(=O)c2c[nH]c3c2C(=O)CCC3)cc1 | inactive | 
5 | Cn1c(=O)cc(Oc2ccc(F)cc2F)c2cnc(NCC(C)(C)O)nc21 | inactive | 
6 | COCCOCCOCCOC | inactive | 
7 | CN(C)c1ccc(N=NS(=O)(=O)O)cc1 |  | 21.1 µM (active)
8 | CCN(C(=O)c1cc(C)cc(OC[C@H](C)Nc2ccncc2)c1)C(C)C | inactive | 
9 | Cn1c(=O)c2c(ncn2C)n(C)c1=O | inactive | 
10 | CC[C@H](C)C(=O)O[C@H]1C[C@@H](C)C=C2C=C[C@H](C)[C@H](CC[C@@H]3C[C@@H](O)CC(=O)O3)[C@H]21 | inactive | 
11 | CC(C)CCO | inactive | 
12 | COc1ccc2sc(C(=O)Nc3nnn[nH]3)c(OC(C)C)c2c1 |  | 2.01 µM (active)
13 | CCC(C)(C)C(=O)O[C@H]1C[C@@H](C)C=C2C=C[C@H](C)[C@H](CC[C@@H]3C[C@@H](O)CC(=O)O3)[C@H]21 | inactive | 
14 | Nc1ccc(Nc2ccccc2)cc1 |  | 6.7 µM (active)
15 | O=c1n(CC2CO2)c(=O)n(CC2CO2)c(=O)n1CC1CO1 (centres undefined) |  | 1.06 µM (active)
16 | CCOC(=O)c1ccc(C2CCC(NC[C@H](O)COc3ccc(O)c(NS(C)(=O)=O)c3)CC2)cc1 (some centres undefined) | inactive | 
17 | Cn1cnc([N+](=O)[O-])c1Sc1ncnc2nc[nH]c12 |  | 4.02 µM (active)
18 | CC(C)CC(C)(O)C#CC(C)(O)CC(C)C (centres undefined) | inactive | 
19 | CC[C@H]1CC[C@H](NCc2cc3c(cc2OC)[C@H]2C[C@H]2C(=O)N3C)[C@H](c2ccccc2)N1 |  | 9.43 µM (active)
20 | COc1cccc(-c2ccc(/C=C\CN3CCCCCC3)cc2Cl)c1 |  | 1.1 µM (active)
21 | CC(C)c1cccc(C(C)C)c1N1C(=O)c2ccc(O)cc2C1=O |  | 20.6 µM (active)
22 | CC(C)=CCCC(C)=CC=O | inactive | 
23 | NC(=O)NO |  | 341 µM (active)
24 | O=c1[nH]c2ccc(S(=O)CCN3CCC(Cc4ccc(F)cc4)CC3)cc2o1 (centres undefined) | inactive | 
